These results are taken from PubChem BioAssay.

Activity calls are given as the source filed them. Unless noted, the rule behind the calls is not given here.

In test [1] the test system is Wnt5a (protein binding on small-molecule microarray). Put plainly: Wnt5a binders on small-molecule microarray, primary screen, biophysical, 635/667 nm fluorescence (AID 1142).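 Note: fluorescence read at 667 nm with signal to noise per printed feature.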 Particulars: 635 nm fluorescence, higher = more signal.
Test [2] in a line: cell viability in Huh7 cells, primary screen, cytotoxicity control for HCV replication inhibitor project, CellTiter-Glo luminescence, basal, 48 h (AID 1143).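 Note: Huh7 hepatoma cells carrying a hepatitis C replication reporter with no stimulus; test concentration not given here.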 The conditions noted are these: Huh7 HCV replicon, higher = more signal, called active from +8 up or from −8 down. (In general: In ATP-based viability assays light output follows the ATP content of the culture.)
The nature of test [3]: P. aeruginosa biofilm formation inhibitors, primary screen, PAO1 strain, BacTiter-Glo luminescence, LB-PBS (AID 1144). The conditions noted are these: 12 h, higher = more signal.
Test [4] in a line: CREB reporter modulators without forskolin, primary screen, cell-based, PC12, CRE-LacZ reporter, unstimulated (AID 1145). Particulars: no forskolin, luminescence, 4.5 h, higher = more signal, called active from +8 up or from −8 down.
Test [5] in a line: CREB reporter modulators under forskolin, primary screen, cell-based, PC12, CRE-LacZ reporter, forskolin-stimulated (AID 1146).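 Note: PC12 cells with 6xCRE LacZ reporter stimulated by forskolin 10 µM; beta-galactosidase reporter signal reflecting CREB driven transcription.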 The conditions noted are these: luminescence, 4.5 h, higher = more signal, called active from +8 up or from −8 down.
Test [6] deals with Streptavidin (Streptomyces avidinii) (UniProt P22629). Put plainly: streptavidin binders on small-molecule microarray, primary screen, artefact control for SMM compound annotation, biophysical, 635/667 nm fluorescence (AID 1147).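 Note: signal reflects streptavidin binding to arrayed compounds as a control protein.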 The conditions noted are these: streptavidin binding, higher = more signal.
Test [7] is described as follows: small-molecule binders of probe aInhba, primary screen, biochemical, small-molecule microarray, 635/667 nm fluorescence (AID 1148).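 Note: score merges 667nm spot fluorescence with signal-to-noise for antibody binding to printed compounds.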 The conditions noted are these: higher = more signal.
In test [8] the target is Torsin-1A (Homo sapiens) (UniProt O14656). Put plainly: torsin A binders from cell lysate, primary screen, small-molecule microarray, wild-type, 635/667 nm (AID 1149). The conditions noted are these: COS7 hTOR1A-WT lysate, 635 nm fluorescence, higher = more signal.
For test [9] the target is unchanged. Put plainly: small-molecule binders of mutant TOR1A in lysate, primary screen, cell lysate, small-molecule microarray, COS7 lysate, 635/667 nm fluorescence (AID 1150).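 Note: score pools 667 nm emission and signal to noise measuring lysate protein binding.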 Particulars: COS7 hTOR1A mutant lysate, 635 nm fluorescence, higher = more signal.
In test [10] the test system is Sonic hedgehog protein (Shh). Put plainly: small-molecule binders of Shh protein, primary screen, biochemical, small-molecule microarray, 635/667 nm fluorescence (AID 1151).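 Note: Shh protein binding to compounds spotted on small-molecule microarray slides; score combines spot fluorescence intensity with signal-to-noise across triplicate slides.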 Particulars: small-molecule microarray binding, 635 nm fluorescence; higher = more signal.
Test [11] can be described thus: E. coli DRC41 culture turbidity changes, primary screen, E. coli filamentation inducer project, strain DRC41, OD650, 48 h (AID 1152).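 Note: E. coli MC1000 strain DRC41 lacking acrAB efflux pump and sulA.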 The conditions noted are these: E. coli DRC41 (acrAB sulA), higher = more signal, called active from +8 up or from −8 down.
The nature of test [12]: small-molecule binders of probe aLefty1, primary screen, biochemical, small-molecule microarray, 635/667 nm fluorescence (AID 1153).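 Note: score merges spot fluorescence with signal-to-noise ratio from the scanned slide images.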 Particulars: higher = more signal.
A short description of test [13]: PSAC antagonists in infected red cells, primary screen, cell-based, P. falciparum Indochina, OD700, 1 h (AID 1154). Particulars: P. falciparum Indochina infected RBC osmotic lysis, higher = more signal, called active from +8 up or from −8 down.
Test [14] is described as follows: PSAC antagonists in infected red cells, primary screen, cell-based, P. falciparum Indochina, OD700, 2 h (AID 1155).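 Note: lysis reports solute entry through the parasite surface anion channel PSAC; channel blockers reduce lysis of infected cells.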 Particulars: P. falciparum Indochina infected erythrocytes, osmotic lysis OD700; higher = more signal, called active from +8 up or from −8 down.
Test [15] is described as follows: osmotic lysis modulators in infected erythrocytes, primary screen, PSAC antagonist project, cell-based, P. falciparum Indochina, OD700, 3 h (AID 1156). Particulars: higher = more signal, called active from +8 up or from −8 down.
Test [16] in a line: PSAC antagonists in infected red cells, primary screen, cell-based, P. falciparum Indochina, OD700, 18 h (AID 1157). The conditions noted are these: P. falciparum Indochina infected erythrocytes, osmotic lysis OD700, 18 h; higher = more signal, called active from +8 up or from −8 down.
The nature of test [17]: modulators of S6 phosphorylation in cells, primary screen, cell-based, A549, cytoblot, luminescence, serum-stimulated (AID 1158).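 Note: serum-stimulated A549 lung adenocarcinoma cells; signal is phosphorylated S6 detected by cytoblot immunostaining with HRP secondary.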 The conditions noted are these: A549 phospho-S6 cytoblot, 5 h, higher = more signal.
For test [18], the target named is NADPH oxidase 2 (Homo sapiens) (UniProt P04839). Put plainly: NOX2-dependent H2O2 signal modulators, primary screen, NOX inhibitor project, cell-based, HEK293-NOX2, PMA-stimulated, Amplex Red fluorescence (AID 1159). Note: test concentration not given here. The conditions noted are these: 45 min, higher = more signal, called active from +8 up or from −8 down.
For test [19], the target named is NADPH oxidase 4 (Homo sapiens) (UniProt Q9NPH5). Put plainly: NOX4-dependent H2O2 signal modulators, primary screen, NOX inhibitor project, cell-based, HEK293-NOX4, tetracycline-induced, Amplex Red fluorescence (AID 1160). The conditions noted are these: 45 min, higher = more signal, called active from +8 up or from −8 down.
The target in test [20] is NADPH oxidase 5 (Homo sapiens) (UniProt Q96PH1). Put plainly: NOX5-dependent H2O2 signal modulators, primary screen, NOX inhibitor project, cell-based, HEK293-NOX5, Amplex Red fluorescence (AID 1161). Particulars: HEK293-NOX5, ionomycin, 45 min, higher = more signal.
NADPH oxidase 5 (Homo sapiens), sequence (Q96PH1 whole entry, looked up): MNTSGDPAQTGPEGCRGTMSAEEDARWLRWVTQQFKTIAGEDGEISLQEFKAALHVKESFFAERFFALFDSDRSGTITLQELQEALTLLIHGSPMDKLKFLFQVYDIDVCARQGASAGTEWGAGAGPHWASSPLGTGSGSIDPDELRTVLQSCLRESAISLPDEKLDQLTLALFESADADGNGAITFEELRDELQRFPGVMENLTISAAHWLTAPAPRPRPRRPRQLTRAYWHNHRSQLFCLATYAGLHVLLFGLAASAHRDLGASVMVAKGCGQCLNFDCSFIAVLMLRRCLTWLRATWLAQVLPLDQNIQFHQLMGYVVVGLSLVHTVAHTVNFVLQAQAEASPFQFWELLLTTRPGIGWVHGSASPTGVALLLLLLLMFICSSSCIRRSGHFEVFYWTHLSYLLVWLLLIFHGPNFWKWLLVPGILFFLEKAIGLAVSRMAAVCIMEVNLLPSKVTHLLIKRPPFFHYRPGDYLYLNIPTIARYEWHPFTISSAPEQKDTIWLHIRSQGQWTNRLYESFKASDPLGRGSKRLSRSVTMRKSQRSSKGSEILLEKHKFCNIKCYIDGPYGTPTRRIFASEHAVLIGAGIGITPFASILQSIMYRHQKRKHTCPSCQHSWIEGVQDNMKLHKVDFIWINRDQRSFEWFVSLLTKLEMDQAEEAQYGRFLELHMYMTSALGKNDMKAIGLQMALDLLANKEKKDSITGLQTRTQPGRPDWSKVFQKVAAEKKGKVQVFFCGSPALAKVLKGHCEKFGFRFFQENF

Torsin-1A (Homo sapiens), sequence (O14656 whole entry, looked up): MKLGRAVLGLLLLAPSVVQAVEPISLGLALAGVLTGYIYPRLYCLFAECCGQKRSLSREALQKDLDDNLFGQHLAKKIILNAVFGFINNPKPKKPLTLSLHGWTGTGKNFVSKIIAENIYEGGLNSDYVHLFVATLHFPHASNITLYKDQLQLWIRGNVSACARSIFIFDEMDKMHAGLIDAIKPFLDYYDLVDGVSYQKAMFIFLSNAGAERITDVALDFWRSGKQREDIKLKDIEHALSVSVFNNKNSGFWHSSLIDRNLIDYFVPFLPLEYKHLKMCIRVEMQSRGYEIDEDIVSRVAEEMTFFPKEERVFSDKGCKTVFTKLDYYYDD
NADPH oxidase 2 (Homo sapiens), sequence (P04839 whole entry, looked up): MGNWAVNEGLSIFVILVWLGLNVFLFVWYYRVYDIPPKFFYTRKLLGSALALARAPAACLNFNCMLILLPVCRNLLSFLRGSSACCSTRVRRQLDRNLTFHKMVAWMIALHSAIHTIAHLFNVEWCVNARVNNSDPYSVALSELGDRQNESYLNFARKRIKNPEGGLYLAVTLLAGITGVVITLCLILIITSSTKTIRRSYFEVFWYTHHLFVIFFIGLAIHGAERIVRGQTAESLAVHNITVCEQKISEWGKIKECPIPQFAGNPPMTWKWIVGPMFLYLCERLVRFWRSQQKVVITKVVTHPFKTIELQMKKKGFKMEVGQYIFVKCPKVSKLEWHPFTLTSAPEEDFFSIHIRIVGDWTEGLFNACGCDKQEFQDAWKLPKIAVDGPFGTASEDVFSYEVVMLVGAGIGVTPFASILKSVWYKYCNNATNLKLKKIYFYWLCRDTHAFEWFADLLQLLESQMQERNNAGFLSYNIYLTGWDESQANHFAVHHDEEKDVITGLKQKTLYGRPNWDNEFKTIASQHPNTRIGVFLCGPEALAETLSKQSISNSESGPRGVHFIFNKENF
NADPH oxidase 4 (Homo sapiens), sequence (Q9NPH5 whole entry, looked up): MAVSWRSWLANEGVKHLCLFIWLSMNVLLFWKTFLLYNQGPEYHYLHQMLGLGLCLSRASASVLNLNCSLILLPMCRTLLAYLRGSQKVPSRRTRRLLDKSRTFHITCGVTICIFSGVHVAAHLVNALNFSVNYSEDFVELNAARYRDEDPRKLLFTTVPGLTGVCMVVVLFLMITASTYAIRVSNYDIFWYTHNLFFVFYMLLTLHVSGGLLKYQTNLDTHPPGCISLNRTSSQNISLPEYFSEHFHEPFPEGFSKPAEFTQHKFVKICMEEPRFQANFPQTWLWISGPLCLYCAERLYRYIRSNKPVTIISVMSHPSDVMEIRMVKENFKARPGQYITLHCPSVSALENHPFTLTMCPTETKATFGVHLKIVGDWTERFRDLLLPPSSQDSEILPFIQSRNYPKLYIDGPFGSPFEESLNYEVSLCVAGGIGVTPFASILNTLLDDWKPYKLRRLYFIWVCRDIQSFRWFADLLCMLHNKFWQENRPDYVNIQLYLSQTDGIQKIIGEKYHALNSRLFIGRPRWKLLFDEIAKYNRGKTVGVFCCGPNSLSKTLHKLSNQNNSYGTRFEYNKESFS
Streptavidin (Streptomyces avidinii), sequence (P22629 whole entry, looked up): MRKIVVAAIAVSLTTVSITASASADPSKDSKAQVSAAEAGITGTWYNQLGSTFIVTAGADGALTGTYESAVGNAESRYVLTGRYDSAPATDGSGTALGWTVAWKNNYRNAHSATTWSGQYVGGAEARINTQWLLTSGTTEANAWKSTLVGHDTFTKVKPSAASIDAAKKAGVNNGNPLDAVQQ

On to `C=CCN1Cc2ccccc2[C@H]2OC(c3ccc(OCCCO)cc3)=N[C@@]2(CCS(=O)(=O)c2ccccc2)C1=O`, for which the composite z-score in test [1] was 1.07; in test [6], 0.22; in test [7] it was 0.275; with Torsin-1A (Homo sapiens) [8] it was 0.695; with Torsin-1A (Homo sapiens) [9], 1.26; in test [10], 1.28. In test [12], this molecule displayed a composite z-score of 0.607. Besides, the z-score in [2] was -2.3 (inactive); in [3], 0.477 (inactive); in [4] it was 1.44 (inactive); in test [5], -1.27 (inactive); in [11] it was -0.028 (inactive); in test [13], 30.4 (active). Moreover, the z-score in test [14] was 27.2 (active); in test [15], 1.47 (inactive); in test [16] it was 6 (inactive); in test [17], -0.272; in test [18], -0.697 (inactive); in [19] it was 1.93 (inactive). Moreover, the z-score in [20] came to 0.119.

Turning to `O=C1O[C@H](c2ccccc2)[C@H](c2ccccc2)N2[C@H]1[C@@H](C(=O)N1CCN(c3ncccn3)CC1)[C@]1(C(=O)Nc3ccc(C#CCCO)cc31)[C@H]2c1ccc(O)cc1`, the composite z-score in test [1] stood at 0.313; in test [6], 1.05; in test [7] it was 0.0111; in the test with Torsin-1A (Homo sapiens) [8], 0.161; with Torsin-1A (Homo sapiens) [9], 0.0065; in test [10], 0.429. Further, in test [12], the composite z-score is 0.208. In addition, the z-score in [2] is -0.522 (inactive); in test [3], -0.218 (inactive); in test [4], 0.0653 (inactive); in [5], 0.253 (inactive); in [11] it was -0.951 (inactive); in test [13], 1.28 (inactive). Besides, the z-score in test [14] was 0.436 (inactive); in test [15], 1.2 (inactive); in [16], 0.0991 (inactive); in test [17] it was 0.201; in test [18], 0.84 (inactive); in test [19], 0.722 (inactive). The z-score in test [20] was determined as 1.41.

In the case of `COC(=O)[C@@]1(Cc2ccc(F)cc2)[C@H]2c3cc(C(=O)N(C)C)n(C)c3C[C@H]2CN1C(=O)c1ccccc1`, the composite z-score in test [1] was 0.418; in [6], 0.069; in [7], 0.395; with Torsin-1A (Homo sapiens) [8], -0.0772; in the test with Torsin-1A (Homo sapiens) [9], 0.814; in test [10], -0.34. The same molecule showed a composite z-score in test [12] of 0.113. Further, the z-score was -0.771 (inactive) in test [2]; -0.259 (inactive) in test [3]; 0.0007 (inactive) in test [4]; -0.339 (inactive) in [5]; -1.18 (inactive) in test [11]; 0.404 (inactive) in test [13]. Moreover, the z-score in test [14] is 0.149 (inactive); in test [15] it was -0.898 (inactive); in test [16], 0.545 (inactive); in test [17] it was -0.8; in [18], 0.323 (inactive); in test [19], -0.0748 (inactive). In test [20], this molecule displayed a z-score of -0.552.

As to `C[N+](C)(C)CCCCNC(=O)[C@H]1C[C@H]2C(=O)N[C@@H](Cc3ccccc3)C(=O)N2[C@H]1c1cccc(OCCO)c1`, the composite z-score in [1] came to 0.278; in [6], 0.313; in test [7], 0.152; in the test with Torsin-1A (Homo sapiens) [8] it was 0.971; in the test with Torsin-1A (Homo sapiens) [9], 0.342; in test [10], 2.23. This molecule also showed a composite z-score in test [12] of 0.186. The z-score in test [2] was -0.15 (inactive); in [3] it was -0.495 (inactive); in [4], -0.13 (inactive); in test [5] it was -0.384 (inactive); in test [11], 0.0946 (inactive); in [13], 5.34 (inactive). Moreover, the z-score in test [14] was 0.772 (inactive); in test [15] it was -0.835 (inactive); in test [16] it was 0.818 (inactive); in test [17], 0.17; in [18] it was -0.423 (inactive); in test [19], -0.824 (inactive). The same molecule gave a z-score in test [20] of -0.418.

For the molecule `COCCOC(=O)N1C(=O)[C@@]2(c3cc(C#Cc4ccc(OC)cc4)ccc31)[C@H](c1ccc(OCCO)cc1)N1[C@H](c3ccccc3)[C@H](c3ccccc3)OC(=O)[C@H]1[C@@H]2C(=O)NC[C@H](O)c1ccccc1`, the composite z-score in test [1] was 0.316; in [6], 0.769; in [7], 0.0301; with Torsin-1A (Homo sapiens) [8], 0.677; with Torsin-1A (Homo sapiens) [9] it was 0.603; in [10], 1.5. The molecule also showed a composite z-score in test [12] of 0.257. Moreover, the z-score in [2] is -1.07 (inactive); in test [3], -0.367 (inactive); in test [4], -0.463 (inactive); in test [5], 0.003 (inactive); in test [11] it was -0.0906 (inactive); in test [13], 4.14 (inactive). For the same molecule, the z-score in [14] is 2.07 (inactive); in [15] it was 0.0276 (inactive); in test [16], 1.24 (inactive); in [17], -0.539; in [18] it was 1.27 (inactive); in test [19], 0.708 (inactive). This molecule registered a z-score in [20] of 1.11.

On to `NCCCCCCNC(=O)[C@@H]1C[C@@H]2C(=O)N3CCC[C@H]3C(=O)N2[C@@H]1c1cccc(OCCO)c1`, for which the composite z-score in test [1] was 0.587; in [6], 0.56; in test [7], -0.024; with Torsin-1A (Homo sapiens) [8] it was 2.21; in the test with Torsin-1A (Homo sapiens) [9], 1.07; in [10] it was 0.513. Moreover, in test [12], the composite z-score was 0.012. Also, the z-score was -0.182 (inactive) in [2]; 0.884 (inactive) in [3]; -0.386 (inactive) in test [4]; -1.43 (inactive) in [5]; 1.82 (inactive) in test [11]; 4.29 (inactive) in test [13]. In addition, the z-score is -0.643 (inactive) in test [14]; 1.53 (inactive) in test [15]; -1.8 (inactive) in test [16]; -0.0015 in test [17]; 1.62 (inactive) in test [18]; 1.42 (inactive) in [19]. For the same molecule, the z-score in [20] was 0.99.

As for `CCCCC(O)C1C=CC2C(=O)N(c3ccccc3)C(=O)C2N1Nc1ccc([N+](=O)[O-])cc1` (stereo not given), the composite z-score in test [1] is 0.044; in test [6] it was 0.736; in test [7], 0.215; in the test with Torsin-1A (Homo sapiens) [8], 0.47; with Torsin-1A (Homo sapiens) [9] it was 0.482; in test [10] it was -0.61. This molecule registered a composite z-score in test [12] of 0.683. In addition, the z-score in test [2] is -3.32 (inactive); in test [3] it was -2.08 (inactive); in test [4], -0.219 (inactive); in test [5], -0.176 (inactive); in test [11], 0.372 (inactive); in test [13], 14.2 (active). For the same molecule, the z-score was 1.38 (inactive) in test [14]; 0.371 (inactive) in [15]; -1.06 (inactive) in test [16]; 0.581 in test [17]; -1.08 (inactive) in [18]; -1.65 (inactive) in test [19]. Besides, the z-score in [20] was -0.302.

With `CO[C@H]1O[C@H](CO)[C@@H](OC(=O)Nc2ccccc2)[C@H](OC(=O)Nc2ccccc2)[C@H]1OC(=O)Nc1ccccc1`, the composite z-score in test [1] was 0.664; in test [6], 0.0545; in test [7], 0.0343; in the test with Torsin-1A (Homo sapiens) [8], -0.196; in the test with Torsin-1A (Homo sapiens) [9] it was 1.07; in test [10] it was 0.78. The composite z-score in test [12] came out at 0.264. Moreover, the z-score is -4.39 (inactive) in [2]; -1.41 (inactive) in [3]; 1.04 (inactive) in test [4]; -2.64 (inactive) in test [5]; 0.492 (inactive) in test [11]; 4.11 (inactive) in [13]. Further, the z-score in [14] is 1.04 (inactive); in test [15], 0.406 (inactive); in [16] it was 0.912 (inactive); in [17], 0.22; in test [18], -7.66 (inactive); in test [19], -1.15 (inactive). In test [20], this molecule gave a z-score of -2.32.
